Source: PubChem BioAssay (National Center for Advancing Translational Sciences (NCATS))
Only some compounds are listed: those with a hit (about 19% of all), similar ones and a draw of the others.
IL-1B inflam inh: qHTS for Inhibitors of Inflammasome Signaling: IL-1-beta AlphaLISA Primary Screen | THP-1 LPS/ATP IL-1B secretion, AlphaLISA, 16 h; hits give low values | activity change, % at 57.5 µM | 360,000 compounds, 4.7% hits | AID 743279, 2014; in the data active = activity change below about -50%; inconclusive = mostly about -30% to -49%
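Secreted IL-1B measured by AlphaLISA bead assay after 16 h compound exposure of THP-1 cells; compounds (final up to 57.5 uM) added 1 h before LPS (250 ng/mL) and ATP (1.25 mM) stimulation; lower signal means less secretion.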
TDP1 cell CPT: qHTS for Inhibitors of human tyrosyl-DNA phosphodiesterase 1 (TDP1): qHTS in cells in presence of CPT | chicken DT40 Tdp1-/-;hTDP1 cells + 20 nM CPT, ATP luminescence, 48 h | Potency, µM (doses to about 46.2 µM), for inactives: at the highest dose activity change, negative = growth inhibition, hits mostly inhibitors | 420,000 compounds, 12% hits; note: potency is the fitted concentration of half-maximal effect; nearly all actives have a fitted effect of over 55% in size
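Chicken DT40 Tdp1-/- cells stably complemented with human TDP1 were seeded at 400 cells/well in medium containing 20 nM camptothecin, exposed to pin-transferred compounds, and grown at 37 °C for at least 48 hr. Viability was read as ATP luminescence.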
ELG1 repair inh: qHTS screen for small molecules that inhibit ELG1-dependent DNA repair in human embryonic kidney (HEK293T) cells expressing luciferase-tagged ELG1; HEK293T ELG1-luciferase reporter, luminescence, 16 h; DNA damage induced by 5-fluorouridine; 330,000 compounds, 2.3% hits; AID 504467, 2011; Potency, µM (doses to about 46.1 µM), inactives show at the top dose activity change, negative = inhibition, most hits filed as inhibitors; note: potency is the fitted concentration of half-maximal effect; nearly all actives have a fitted effect of over 55% in size
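Step one: seed 2,000 cells per well. Step two: pin-transfer compound or DMSO alongside 5-fluorouridine. Step three: incubate 16 hr, 37 °C, 5% CO2. Step four: add ONE-Glo, wait 30 min, read luminescence.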
HT1080 IDH1KD tx: qHTS for induction of synthetic lethality in tumor cells producing 2HG: qHTS for the HT-1080-IDH1KD cell line; 360,000 compounds, 2% hits; HT-1080 IDH1 knockdown viability, ATP luminescence, 48 h; Potency, µM (top dose mostly 46.1 µM), without a hit: at the top dose activity, negative = toxicity, actives largely listed as cytotoxic; AID 686971, 2013;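 note: potency is the fitted concentration of half-maximal effect; 0% = DMSO wells and -100% = cell-free medium wells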
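% activity derives from luminescence (CellTiter-Glo), normalised to DMSO and no-cell wells. HT-1080-IDH1KD cells, 750/well, had 48 h compound exposure at 37 °C.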
HT1080NT lethal: qHTS for induction of synthetic lethality in tumor cells producing 2HG: qHTS for the HT-1080-NT fibrosarcoma cell line. HT-1080-NT fibrosarcoma viability, CellTiter-Glo ATP luminescence, 48 h. Potency, µM (top dose mostly 46.1 µM), for inactives: at the top dose activity, negative = less viability, most hits filed as cytotoxic. 360,000 compounds, 1.6% hits. AID 686970, 2013;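 note: NT is the 2HG producing partner of a matched IDH1 knockdown line; potency is the fitted concentration of half-maximal effect; 0% = DMSO-treated cells and -100% = media-only wells without cells; nearly all actives have a fitted effect of over 55% in size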
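Fibrosarcoma NT cells, 750 per well in 5% FBS RPMI, were exposed to compound for 48 hours. Viability: CellTiter-Glo luminescence.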
DT40 TDP1 no CPT: qHTS for Inhibitors of human tyrosyl-DNA phosphodiesterase 1 (TDP1): qHTS in cells in absence of CPT; DT40 Tdp1-/- hTDP1 cells, no CPT, ATP luminescence, 48 h; Potency, µM (titrated, usually from 46.2 µM), without a hit: at the top dose activity change, negative = growth inhibition, most hits filed as inhibitors; 420,000 compounds, 15% hits; AID 686978, 2013; note: potency is the fitted concentration of half-maximal effect; nearly all actives have a fitted effect of over 55% in size
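Compound effects on proliferation are scored in DT40 Tdp1-/-;hTDP1 cells in the absence of CPT. ATP levels (CellTiter-Glo luminescence) are recorded after a ≥48 hr, 37 °C incubation.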
* = called active by the depositor; ? = inconclusive; . = not tested or not shown; [ ] = remark or other dose. Unless noted, calls come from the whole dose curve; as a rule, active = well fitted curve in the direction sought with a large enough effect; inconclusive = small, poorly fitted or top-dose-only effect, or another doubt; inactive = no such curve, though single readings can be large; an effect the other way counts as inactive or inconclusive. Unless noted, % is set by controls: 0 for no effect and ±100 for the full control effect.

SMILES	IL-1B inflam inh	TDP1 cell CPT	ELG1 repair inh	HT1080 IDH1KD tx	HT1080NT lethal	DT40 TDP1 no CPT
Cc1cc(C)c2cc(C)c3nnc(SCC(=O)NCc4ccc5c(c4)OCO5)n3c2c1	-59*	?	-17%	-3%	-2%	?
CCOc1ccc(C2OC34CCCCC3C(C#N)(C#N)C2(C#N)C(=N)O4)cc1OC (stereo unspecified)	-6	13µM*	-2%	1%	0%	16µM*
Cn1c(SCC(=O)NC(=O)Cc2ccccc2)nnc1-c1ccc(F)cc1	17	-1%	3%	-2%	2%	-9%
COc1ccc(CC(=O)Nc2cc(S(=O)(=O)N3CCCCC3)ccc2C)cc1	3	?	-1%	-6%	0%	21µM*
Cc1ccc(C(=O)c2cn(Cc3c(F)cccc3Cl)c3nc(C)ccc3c2=O)cc1	.	-8%	.	.	.	?
COCCNC(=O)C1(C)CCN(Cc2ccccc2C#N)C1 (stereo unspecified)	-2	-21%	.	?	27%	5%
Cc1ccc(OCC(=O)Oc2c(C)cccc2C)cc1	7	-6%	-5%	-2%	17%	-5%
O=C(N/N=C/c1ccsc1)c1cc2ccccc2o1	-11	7%	18%	3%	3%	-3%
CC(C)Oc1ccc(CNC(=O)Cn2ccc3cc(S(=O)(=O)N4CCCC4)ccc32)cc1	94	-20%	-2%	-1%	-4%	15%
Cc1cc(Nc2cccc(C(F)(F)F)c2)nc2ccc(NC(=O)c3cccc(Cl)c3)cc12	.	13µM*	.	.	.	6.5µM*
CCC1(C2CCN(Cc3c(C)[nH]c4ccccc34)CC2)NC(=O)N(Cc2ccc3c(c2)OCO3)C1=O (stereo unspecified)	.	23µM*	.	.	.	16µM*
O=C(Nc1ccccc1)Nc1cnccn1	-28	-8%	12%	9%	7%	16%
COc1cccc(-c2nc(NCc3ccccc3)c3ccccc3n2)c1O	10	?	2%	?	?	?
O=C(Nc1ccc(Cl)cc1Cl)c1ccc2ncsc2c1	0	-22%	?	-4%	-7%	-12%
C=CCn1c(SCC(=O)c2ccc(Cl)s2)nc2ccccc2c1=O	48	?	-6%	-10%	-2%	?
COc1ccccc1-c1cn[nH]c1-c1ccc(OCc2ccc(F)cc2)cc1O	-52*	?	?	?	?	?
CC(C)Oc1ccc(CNS(=O)(=O)c2cnc(N)nc2)cc1	.	-11%	.	.	.	-2%
O=C(c1cc(S(=O)(=O)N2CCOCC2)ccc1F)N(Cc1nnc(-c2ccccc2Cl)o1)C1CC1	-9	?	?	0%	-1%	?
CC(=O)Nc1c(I)cc(I)c(C(=O)O)c1I	.	-15%	.	.	.	-11%
Cc1c(C(=O)NN2CCCCC2)nn(-c2ccc(Cl)cc2Cl)c1-c1ccc(Cl)cc1	.	?	.	.	.	19µM*
C=CCn1cc(C(=O)NCCOC)c(=O)c2cc(S(=O)(=O)N(CC)CC)ccc21	1	-2%	?	-1%	1%	-9%
Cc1ccccc1Nc1nc(NCc2ccco2)c2ccccc2n1	-102*	5.8µM*	?	15µM*	?	3.7µM*
O=C(c1cccn1-c1nnc(N2CCCC2)s1)N1CCN(c2ccccc2)CC1	.	?	.	.	.	-19%
CC(NCCCOc1cccc2ccccc12)c1ccccc1 (stereo unspecified)	-74*	?	-4%	?	?	18µM*
O=C(CCl)c1ccc2c(c1)CCN2C(=O)C1CCCCC1	-103*	1.3µM*	?	?	23µM*	1.6µM*
SMILES	IL-1B inflam inh	TDP1 cell CPT	ELG1 repair inh	HT1080 IDH1KD tx	HT1080NT lethal	DT40 TDP1 no CPT
O=C(CCN1C(=O)/C(=C/c2cccs2)SC1=S)Nc1cccc(O)c1	-82*	-22%	?	-9%	-10%	?
CCCCCCCCCCCCCCCCCCN(CCCCCCCCCCCCCCCCCC)c1ccc(/C=C/c2ccc(C=O)cc2)cc1	.	-9%	.	.	.	6%
Oc1ccc(-c2cn3c(n2)SCC3)cc1O	70	?	?	-24%	?	23µM*
O=C(Nc1cccnc1)c1ccc(COc2ccccc2Cl)o1	-8	18µM*	-6%	21µM*	?	21µM*
CC1(C(=O)NCc2cccc3ccccc23)CCN1Cc1ccccc1OC(F)F (stereo unspecified)	?	21µM*	.	?	?	15µM*
Nc1n[nH]c(N)c1N=Nc1ccc(F)cc1	-28	0%	?	9%	9%	-6%
O=C(NC(=S)N1CCN(Cc2ccccc2)CC1)c1cccnc1	17	16µM*	2%	26%	11%	21µM*
Cc1ccc(NC(=S)NCc2ccc3c(c2)cc(C)n3C)c(C)c1	-2	23µM*	?	9%	1%	23µM*
CCN(CC)S(=O)(=O)c1cccc(-c2nnc(SCc3ncc(-c4ccccc4)o3)n2C)c1	0	?	21µM*	-11%	-8%	18µM*
CC(C)CC1=NN(C(=O)c2ccco2)C(O)(C(F)(F)F)C1 (stereo unspecified)	4	-17%	8%	25%	6%	?
COc1cc(/C=C/[N+](=O)[O-])ccc1OC(=O)c1cc2ccccc2oc1=O	23	?	?	-10%	-3%	26µM*
O=C(c1cccc([N+](=O)[O-])c1)N1CCCN(C(=O)c2cccc([N+](=O)[O-])c2)CC1	0	26%	-2%	16%	3%	-12%
